This note sets out measurements from PubChem BioAssay AID651658 (Broad Institute, 2012).

Where “and” joins values, the source holds several entries; their conditions need not be identical. Equal values may be shown once. The whole screen tested about 340,000 compounds, of which about 5,100 (1.5%) were called active. The entries come from a sample that favours actives as a whole. Unmarked numbers belong to inactive results.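 How the source made its calls: active means mean Tm shift, scaled 0 neutral to 100 positive control, at about 1.3% or above, every replicate too (limit read from the data); inconclusive means no clear call, values can overlap the other calls; inactive means the rest.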

For this assay, the target named is Fibroblast growth factor 22 (Homo sapiens) (UniProt Q9HCT0). Put plainly: FGF22 ligand-induced thermal stabilization – biophysical, thermal shift, single point, FGF22 synaptogenesis inhibitor project, primary screen (AID 651658). As to conditions: recombinant FGF22 thermal shift, SYPRO orange fluorescence; at 9.99 µM; hits give high values; percent of sucrose octasulfate shift, DMSO zero.
Sequence of Fibroblast growth factor 22 (Homo sapiens) (Q9HCT0 whole entry, looked up): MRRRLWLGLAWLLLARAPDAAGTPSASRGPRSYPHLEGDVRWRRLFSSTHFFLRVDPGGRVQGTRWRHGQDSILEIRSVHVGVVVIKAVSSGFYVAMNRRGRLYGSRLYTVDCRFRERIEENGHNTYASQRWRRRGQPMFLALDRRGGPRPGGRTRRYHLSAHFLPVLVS
Regarding `O=C(C[C@H]1C[C@H]2c3cc(NC(=O)C4CCOCC4)ccc3O[C@H]2[C@@H](CO)O1)NCCN1CCCCC1`, the activity (Tm shift, normalised) was 0.018%.
Consider `C[C@H]1CN([C@@H](C)CO)C(=O)c2c(c3ccccc3n2C)-c2ccccc2CO[C@@H]1CN(C)Cc1ccc2c(c1)OCCN2C`, for which the activity (Tm shift, normalised) is -0.115%.
Under `C[C@H](CO)N1C[C@H](C)[C@H](CN(C)C(=O)NC2CCCCC2)Oc2c(NC(=O)c3nc4ccccc4s3)cccc2C1=O` stands -0.035%; under `COc1ccc(Cc2nnc(N/N=C/c3ccccc3O)[nH]c2=O)cc1OC`, 0.017%; under `CCc1cc(-c2n[nH]c(=S)n2CC(C)C)cs1`, -0.833%.
The result for `CN1C(=O)c2cc(NC(=O)c3cccc(F)c3)ccc2OC[C@@H]2O[C@@H](CC(=O)NCC3CCCCC3)CC[C@H]21` reads -0.226% and -0.131%; that for `Cc1ccc(C(=O)NNC(=O)CSc2nnc3ccccn23)cc1`, -0.076%.
The result for `Cc1nnc(SC(C(=O)Nc2cc(Cl)cc(Cl)c2)c2ccccc2)[nH]c1=O` (stereo unspecified) reads 1.39% (active); that for `Cc1ccccc1-c1cnc2c(c1)C(=O)N([C@H](C)CO)C[C@@H](C)[C@H](CN(C)C(=O)c1cccnc1)O2`, 0.163%; that for `Cc1ccc(C(=O)NNC(=O)c2ccc3c(c2)OCCO3)cc1`, -0.233%.
`O=C(Cn1c(N2CCN(C/C=C/c3ccccc3)CC2)nc2ccccc21)c1ccccc1`: the activity (Tm shift, normalised) is 44% (active).
The result for `CC(=O)NCCc1ccc(S(=O)(=O)Nc2ccc(C)c(S(=O)(=O)N3CCOCC3)c2)cc1` reads -0.312%; that for `O=C(C[C@H]1CC[C@H](NC(=O)c2ccc(F)cc2)[C@@H](CO)O1)NCCc1ccncc1`, -0.269%; that for `Cc1ccc(S(=O)(=O)N(C)C[C@@H]2Oc3c(NC(=O)C4CC4)cccc3C(=O)N([C@H](C)CO)C[C@@H]2C)cc1`, 0.051%.
Under `O=C(NCC[C@@H]1CC[C@H](NC(=O)C2CC2)[C@@H](CO)O1)c1cc(Cl)cc(Cl)c1` stands -0.053%; under `CC(C)c1ccc(S(=O)(=O)NC2CCCC2)cc1`, 0.004%; under `CCCN1C[C@@H](C)[C@@H](OC)CN(C)C(=O)c2ccc(NC(=O)Nc3cccc(F)c3)cc2OC[C@@H]1C`, -0.405%.
The result for `C/C=C/c1cnc2c(c1)C(=O)N([C@@H](C)CO)C[C@@H](C)[C@@H](CN(C)S(=O)(=O)c1ccccc1F)O2` reads 0.721%; that for `CCOC(=O)C1=C(CC)OC(N)=C(C#N)C1c1ccc(F)cc1F` (stereo unspecified), 43.8% (active).
Consider `O=C(C[C@H]1C[C@H]2c3cc(NC(=O)CC4CC4)ccc3O[C@H]2[C@H](CO)O1)NCc1ccccc1`, for which the activity (Tm shift, normalised) is 0.206%.
Turning to `O=C(c1cccc([N+](=O)[O-])c1)N1CCN(Cc2ccccc2)CC1`, the activity (Tm shift, normalised) was 0.006%.
Under `O=c1cnnc(Nc2ccccc2F)[nH]1` stands 43.4% (active).
As to `COc1ccccc1CNC(=O)COc1ccc(C)nc1[N+](=O)[O-]`, the activity (Tm shift, normalised) was 0.224%.
The result for `O=C(N[C@H]1CC[C@H](CCNS(=O)(=O)c2ccc(F)cc2)O[C@H]1CO)c1cccc(F)c1` reads -0.051%; that for `Cc1cccc(-c2ccc([C@@H]3[C@H](CO)N4CCCCN(C(=O)c5ccc6c(c5)OCO6)C[C@@H]34)cc2)c1`, -0.344%.
The result for `C[C@H]1CN([C@@H](C)CO)S(=O)(=O)c2ccc(C3=CCCC3)cc2O[C@H]1CN(C)C(=O)Nc1ccc2c(c1)OCO2` reads 1.26% (active).
For `Cc1noc(C)c1NC(=O)N(C)C[C@H]1OCCCC[C@H](C)Oc2ccc(NC(=O)Cc3ccccc3)cc2C(=O)N([C@H](C)CO)C[C@@H]1C`, the activity (Tm shift, normalised) was 1.07%.
Turning to `CSc1ccc(/C=N\NC(=O)CC(=O)NC(C)C)cc1`, the activity (Tm shift, normalised) is 43.1% (active).
`O=C(C[C@H]1C[C@@H]2c3cc(NC(=O)c4cccnc4)ccc3O[C@@H]2[C@H](CO)O1)NCc1ccccn1`: the activity (Tm shift, normalised) is -0.175%.
In the case of `O=C(C[C@@H]1C[C@@H]2c3cc(NC(=O)c4ccc5c(c4)OCO5)ccc3O[C@@H]2[C@H](CO)O1)NCCc1ccccc1`, the activity (Tm shift, normalised) is 0.032%.
As to `Cc1ccc(NC(=O)O/N=C/c2cccc([N+](=O)[O-])c2)cc1`, the activity (Tm shift, normalised) was 1.7% (active).
In the case of `O=C(COc1ccc(Br)cc1)OCC(=O)c1ccc[nH]1`, the activity (Tm shift, normalised) is -0.019%.
Take `COc1ccc(C(=O)COC(=O)CNC(=O)c2cccs2)cc1Br`: the activity (Tm shift, normalised) was -0.191%.
Take `COc1cc(NC(=O)COC(=O)c2cnc(C)cn2)c(C)cc1[N+](=O)[O-]`: the activity (Tm shift, normalised) was 43.3% (active).
On to `CO[C@@H]1CN(C)C(=O)c2cc(NC(=O)C3CCCC3)ccc2OC[C@@H](C)N(C(=O)Nc2ccc(C(F)(F)F)cc2)C[C@H]1C`, for which the activity (Tm shift, normalised) was -0.774%.
For the compound `O=C(Nc1cccc(F)c1)N[C@@H]1CC[C@@H](CCn2cc(Cc3ccccc3)nn2)O[C@@H]1CO`, the activity (Tm shift, normalised) is 0.097%.
The result for `O=C(Nc1ccccc1F)N1C[C@H]2[C@@H](c3ccccc31)[C@@H](CO)N2C(=O)Cc1cccnc1` reads 0.459%.
In the case of `COCC(=O)Nc1ccc2c(c1)[C@H]1C[C@@H](CC(=O)NCc3ccccc3F)O[C@H](CO)[C@H]1O2`, the activity (Tm shift, normalised) was -0.327%.
Consider `COCC#Cc1ccc2c(c1)O[C@H](CN(C)CC1CC1)[C@H](C)CN([C@H](C)CO)S2(=O)=O`, for which the activity (Tm shift, normalised) was 0.379%.
Under `Cc1ccc(S(=O)(=O)Nc2nc(C)cc(N/N=C/c3ccc(O)cc3)n2)cc1` stands 43.2% (active); under `Cc1nc(SCc2ccc(F)cc2)c([N+](=O)[O-])[nH]1`, -0.03%.
Under `O=C(c1ccncc1)N1C[C@@H]2[C@H](c3ccccc31)[C@H](CO)N2C(=O)c1ccncc1` stands 1.08%; under `C[C@@H](O)C#Cc1ccc([C@H]2[C@H](CO)N3CCCCN(C(=O)c4ccc(F)cc4)C[C@@H]23)cc1`, 0.261%; under `CC=Cc1ccc2n(c1=O)C[C@@H]1[C@@H](CO)[C@H](C(=O)N(C)C)[C@H]2N1CCc1ccccc1` (mixture of isomers), -0.034%.
On to `C/C=C/c1ccc([C@@H]2[C@H](CO)N(S(=O)(=O)Cc3ccccc3)C23CN(C(=O)C2CCOCC2)C3)cc1`, for which the activity (Tm shift, normalised) is -0.098%.
The result for `O=C(CSCc1ccccc1)Nc1ccccc1` reads -0.128%; that for `C[C@@H]1CN([C@H](C)CO)C(=O)c2cc(NC(=O)Nc3ccc(C(F)(F)F)cc3)ccc2O[C@@H](C)CCCCO[C@@H]1CN(C)Cc1ccc(C(F)(F)F)cc1`, 0.296%; that for `O=C(C[C@H]1C[C@@H]2c3cc(NS(=O)(=O)c4ccc(F)cc4)ccc3O[C@@H]2[C@@H](CO)O1)NCc1cccc(F)c1`, -0.007%.
Under `COc1ccccc1C(=O)Nn1c(-c2cccs2)nc2ccccc2c1=O` stands 43.8% (active); under `COC(=O)C[C@@H]1CC[C@H]2[C@H](COc3ccc(NC(=O)c4cccs4)cc3C(=O)N2C)O1`, -0.323%.
The result for `CCN(C(=O)CSc1nc2ccccc2n1CC)C1CCS(=O)(=O)C1` (stereo unspecified) reads 0.234%.
On to `CS(=O)(=O)N1CC(=O)N2[C@@H](CO)[C@@H](c3ccc(C#CCC4CCCC4)cc3)[C@@H]2C1`, for which the activity (Tm shift, normalised) was -0.002%.
The result for `O=C(Cc1ccccc1Cl)N1CCOCC1` reads -0.495%; that for `Cc1ccc(S(=O)(=O)N[C@@H]2CC[C@@H](CCn3cc(C4CC4)nn3)O[C@@H]2CO)cc1`, -0.331%; that for `COc1ccccc1-n1c(SCC(=O)Nc2ccc(Cl)cc2)nc(O)c(Cc2ccccc2)c1=O`, 43.9% (active).
Under `O=C(Nc1ccccc1F)N[C@H]1C=C[C@H](CC(=O)N2CCCCC2)O[C@H]1CO` stands 0.391%; under `O=C(C1CCCCC1)N1CC2(C1)[C@H](c1ccccc1)[C@@H](CO)N2CCC(F)(F)F`, -0.014%; under `O=C(CN1C(=O)NC2(CCCCCC2)C1=O)NC1CC1`, -0.266%.
With `O=C(Cc1ccccc1)N1CC2(C1)[C@H](c1ccccc1)[C@@H](CO)N2C(=O)c1cccnc1`, the activity (Tm shift, normalised) was -0.085%.
The result for `COc1ccc2c3c([nH]c2c1)[C@H](CO)N(C(=O)C1CCCCC1)CC31CCN(C(=O)c2ccncc2)CC1` reads -0.034%; that for `O=C(c1ccccc1F)N1CC(=O)N2[C@H](C1)[C@H](c1ccc(-c3ccc(F)cc3)cc1)[C@@H]2CO`, 1.26% (active).
For `S=C(c1ccc(-c2ccccc2)o1)N1CCCCC1`, the activity (Tm shift, normalised) was 43.4% (active).
`O=C(CNC1CCCCC1)NCC1(c2ccccc2)CCCC1`: the activity (Tm shift, normalised) was 43% (active).
For `O=[N+]([O-])c1ccc2oc(-c3cccc(O)c3)nc2c1`, the activity (Tm shift, normalised) was 43.2% (active).
As to `O=C(NCCc1c[nH]c2ccc(Cl)cc12)c1ccc([N+](=O)[O-])cc1`, the activity (Tm shift, normalised) was -0.153%.
As to `CC(C)NC(=O)N(C)C[C@H]1OCCCC[C@H](C)Oc2ccc(NC(=O)CCC(F)(F)F)cc2C(=O)N([C@@H](C)CO)C[C@@H]1C`, the activity (Tm shift, normalised) is -0.59%.
The result for `COc1ccc(-c2ccc([C@@H]3[C@@H](CO)N4C(=O)CN(Cc5ccccc5)C[C@@H]34)cc2)cc1` reads -0.039%; that for `CCCN1C[C@@H](C)[C@@H](OC)CN(C)C(=O)c2cc(NC(=O)CC(F)(F)F)ccc2OC[C@H]1C`, 0.002%.
`CCCNC(=O)N1CC(=O)N2[C@H](CO)[C@H](c3ccc(C#Cc4cccc(OC)c4)cc3)[C@H]2C1`: the activity (Tm shift, normalised) was 0.3%.
For `O=C(/C=C/c1ccc2c(c1)OCCO2)c1ccc(O)cc1`, the activity (Tm shift, normalised) was 2.05% (active).
Under `COC(=O)c1c(C)[nH]c(C)c1-c1ccc([N+](=O)[O-])cc1` stands 0.028%; under `C[C@H]1CN([C@@H](C)CO)S(=O)(=O)c2ccc(C3=CCCC3)cc2O[C@H]1CN(C)C(=O)Cc1ccncc1`, 0.421%.
Take `CN(C)CC(=O)N[C@H]1CC[C@@H](CCNC(=O)C2CCCC2)O[C@@H]1CO`: the activity (Tm shift, normalised) is 0.021%.
With `COc1ccccc1C#Cc1cnc2c(c1)C(=O)N([C@@H](C)CO)C[C@@H](C)[C@@H](CN(C)C(=O)CN(C)C)O2`, the activity (Tm shift, normalised) is -0.154%.
As to `O=C(Nc1cc(F)ccc1F)N1C[C@H]2[C@@H](c3ccccc31)[C@@H](CO)N2C(=O)c1ccccc1`, the activity (Tm shift, normalised) was 0.029%.
Turning to `Cc1ccc(-c2ccc3c(c2)O[C@H](CN(C)C(=O)CC2CC2)[C@@H](C)CN([C@H](C)CO)S3(=O)=O)cc1`, the activity (Tm shift, normalised) was -0.566%.
